A short description of experiment [1]: BSK_4H_Eotaxin3: BioMAP Diversity Plus: 4H Assay for Eotaxin 3 Biomarker Activity (AID 2283000).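 Also: CCL26 protein level quantified by ELISA in parallel with SRB cytotoxicity check.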 The settings on record: primary human endothelial cells (HUVEC); actives raise or lower the signal. In short, it runs like this: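 HUVEC, 24 h post-dose, ELISA for Eotaxin-3/CCL26. Gain or loss of signal fitted bidirectionally vs DMSO baseline.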
Read-out in experiment [2]: Intercellular Adhesion Molecule 1 (ICAM1), ICAM1 (gene 3383)
The experiment can be described thus: BSK_3C_ICAM1: BioMAP Diversity Plus: 3C Assay for Intercellular Adhesion Molecule 1 (ICAM1) Biomarker Activity (AID 2283003). The settings on record: primary human endothelial cells (HUVEC); actives raise or lower the signal. In short, it runs like this: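 Human vascular endothelial primary cells, 3C conditions, 24 h treatment. ICAM-1 by ELISA.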

Experiment [3] deals with human Retinoic Acid Receptor beta (RARb), RARB (gene 5915) (UniProt P10826). Nature of the experiment: ATG_RARb_TRANS: Attagene TRANS-FACTORIAL HepG2 Assay for human Retinoic Acid Receptor beta (AID 2283004; active = hit-call score of the fitted dose curve at least 0.9, where 1 is the maximum). In short, it runs like this: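 HepG2 cells transiently transfected with multiplexed GAL4-UAS reporter units expressing chimeric NR–Gal4 fusions; 24 h compound exposure. Reporter mRNA quantified by RT-PCR, 6-FAM labelling, HpaI digestion and capillary electrophoresis; gain-of-signal fitted against DMSO baseline.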

Experiment [4] can be described thus: BSK_3C_Proliferation: Cell Proliferation Assessment in the BioMAP Diversity Plus: 3C Assay (AID 2283006).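 As to AC50: potency may reflect either rise or fall in cell number versus DMSO.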 The note with it: primary human endothelial cells (HUVEC). In short, it runs like this: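 Proliferation of human vascular endothelial primary cells after 48 h dosing, quantified as SRB-stained protein at 560 nm relative to DMSO.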
Experiment [5] concerns the target Peroxisome proliferator-activated receptor gamma (Homo sapiens) (UniProt P37231). The experiment can be described thus: ATG_PPARg_TRANS: Attagene TRANS-FACTORIAL HepG2 Assay for human Peroxisome Proliferator-activated Receptor-gamma (PPARg) (AID 2283007; active = hit-call score of the fitted dose curve at least 0.9, where 1 is the maximum). Summed up:
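Twenty-four hours after chemical dosing of transiently transfected HepG2 cells, isolated RNA was converted to cDNA, reporter sequences amplified and 6-FAM-labelled, then HpaI-digested and analysed by capillary electrophoresis. Signal increase against DMSO was fitted.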

Experiment [6] addresses Nuclear receptor subfamily 1 group I member 2 (Homo sapiens) (UniProt O75469). Nature of the experiment: ATG_PXR_TRANS: Attagene TRANS-FACTORIAL HepG2 Assay for human Pregnane X Receptor (PXR) (AID 2283008; active = hit-call score of the fitted dose curve at least 0.9, where 1 is the maximum). In short, it runs like this:
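HepG2 cells transiently transfected with GAL4-UAS reporter units and PXR-Gal4 chimera, exposed 24 h. Reporter mRNA quantified by RT-PCR, fluorescent labelling, HpaI digestion and capillary electrophoresis; gain of signal vs DMSO.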

Read-out in experiment [7]: E-selectin (Homo sapiens) (UniProt P16581)
The experiment can be described thus: BSK_3C_Eselectin: BioMAP Diversity Plus: 3C Assay for Eselectin Biomarker Activity (AID 2283015).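 As to outcome: cell surface E-selectin protein quantified by ELISA 24 h after dosing.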 The settings on record: primary human endothelial cells (HUVEC); actives raise or lower the signal. Summed up:
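Primary human umbilical vein endothelial cells (3C system) were dosed with chemical and cell-surface E-selectin measured by ELISA 24 h later. Bidirectional curve fitting used DMSO as negative control and baseline.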

Read-out in experiment [8]: Interleukin-1 alpha (IL1a), IL1A (gene 3552)
The experiment can be described thus: BSK_BE3C_IL1a: BioMAP Diversity Plus: BE3C Assay for Interleukin-1 alpha (IL1a) Biomarker Activity (AID 2283016). The note with it: primary human bronchial epithelial cells; actives raise or lower the signal. In short, it runs like this:
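Cultures of primary human bronchial epithelial cells receive test chemical. After 24 h, IL-1a is quantified by ELISA, while parallel wells are fixed in TCA and SRB-stained for total protein. Changes in either direction are fitted relative to DMSO.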

Read-out in experiment [9]: Monocyte Chemoattractant Protein-1 (MCP1), CCL2 (gene 6347)
Nature of the experiment: BSK_3C_MCP1: BioMAP Diversity Plus: 3C Assay for Monocyte Chemoattractant Protein-1 (MCP1) Biomarker Activity (AID 2283017). The note with it: primary human endothelial cells (HUVEC); actives raise or lower the signal. In short, it runs like this:
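Primary human umbilical vein endothelial cells (3C system) were exposed to test chemical for 24 h, after which MCP-1 was quantified by ELISA. Activity was fitted bidirectionally against DMSO as negative control and baseline.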

Read-out in experiment [10]: Monocyte Chemoattractant Protein-1 (MCP1), CCL2 (gene 6347)
The experiment can be described thus: BSK_4H_MCP1: BioMAP Diversity Plus: 4H Assay for Monocyte Chemoattractant Protein-1 (MCP1) Biomarker Activity (AID 2283018). The settings on record: primary human endothelial cells (HUVEC); actives raise or lower the signal. Summed up: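 Readout: MCP-1 ELISA on compound-treated HUVEC, sampled 24 h post-dosing. Baseline and negative control DMSO; bidirectional fit. Overt toxicity checked alongside by sulforhodamine B protein staining at time of biomarker measurement.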

Read-out in experiment [11]: Human Leukocyte Antigen - DR isotype (HLADR), HLA-DRA (gene 3122)
The experiment can be described thus: BSK_3C_HLADR: BioMAP Diversity Plus: 3C Assay for Human Leukocyte Antigen - DR isotype (HLADR) Biomarker Activity (AID 2283019).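 As to outcome: ELISA of cell-surface HLA-DR on HUVEC 24 h after dosing.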 The note with it: primary human endothelial cells (HUVEC); actives raise or lower the signal. In short, it runs like this:
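Primary human umbilical vein endothelial cells (3C system) were dosed with compound and cell-surface HLA-DR was quantified by ELISA at 24 h. Activity was fitted bidirectionally against DMSO as negative control and baseline.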

Read-out in experiment [12]: Interleukin-8 (IL8), CXCL8 (gene 3576)
Nature of the experiment: BSK_3C_IL8: BioMAP Diversity Plus: 3C Assay for Interleukin-8 (IL8) Biomarker Activity (AID 2283020). The note with it: primary human endothelial cells (HUVEC); actives raise or lower the signal. In short, it runs like this: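 Human vascular endothelial cells (umbilical vein) in the 3C system; IL-8 level detected by ELISA at 24 h post-dose, with DMSO as baseline.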

Experiment [13] deals with human Peroxisome Proliferator-activated Receptor alpha (PPARa), PPARA (gene 5465) (UniProt Q07869). The experiment can be described thus: ATG_PPARa_TRANS: Attagene TRANS-FACTORIAL HepG2 Assay for human Peroxisome Proliferator-activated Receptor alpha (PPARa) (AID 2283001; active = hit-call score of the fitted dose curve at least 0.9, where 1 is the maximum). Summed up:
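Reporter transcripts from GAL4-UAS units in transfected HepG2 were quantified 24 h after dosing. Detection used reverse transcription, PCR, fluorescent primer extension and capillary electrophoresis, with DMSO as baseline.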

For experiment [14], the target named is human Retinoic Acid Receptor gamma (RARg), RARG (gene 5916) (UniProt P13631). The experiment can be described thus: ATG_RARg_TRANS: Attagene TRANS-FACTORIAL HepG2 Assay for human Retinoic Acid Receptor gamma (RARg) (AID 2283009; active = hit-call score of the fitted dose curve at least 0.9, where 1 is the maximum). Summed up:
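HepG2, RARg-GAL4 TRANS system, 24 h exposure; reporter mRNA by RT-PCR + CE fluorescence; increase over DMSO.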

Experiment [15] deals with human RAR-related Orphan Receptor beta (RORb), RORB (gene 6096) (UniProt Q92753). Nature of the experiment: ATG_RORb_TRANS: Attagene TRANS-FACTORIAL HepG2 Assay for human RAR-related Orphan Receptor beta (RORb) (AID 2283010; active = hit-call score of the fitted dose curve at least 0.9, where 1 is the maximum). Summed up:
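In this TRANS-format test, human HepG2 cells express chimeric NR-Gal4 fusion proteins driving GAL4-UAS reporters. After 24 h dosing, reporter transcripts are measured by fluorescent RT-PCR/capillary electrophoresis, with DMSO as negative control.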

The target of experiment [16] is human RAR-related Orphan Receptor gamma (RORg), RORC (gene 6097) (UniProt P51449). Nature of the experiment: ATG_RORg_TRANS: Attagene TRANS-FACTORIAL HepG2 Assay for human RAR-related Orphan Receptor gamma (RORg) (AID 2283011; active = hit-call score of the fitted dose curve at least 0.9, where 1 is the maximum). Summed up:
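Readout: reporter transcript induction (RT-PCR, fluorescent primer extension, capillary electrophoresis) after 24 h compound exposure of transiently transfected HepG2 cells carrying a RORg-Gal4 chimera and GAL4-UAS reporters; DMSO served as baseline, with increasing signal fitted.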

For experiment [17], the target named is Retinoic acid receptor RXR-alpha (Homo sapiens) (UniProt P19793). The experiment can be described thus: ATG_RXRa_TRANS: Attagene TRANS-FACTORIAL HepG2 Assay for human Retinoid X Receptor alpha (RXRa) (AID 2283012; active = hit-call score of the fitted dose curve at least 0.9, where 1 is the maximum). In short, it runs like this:
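Cells (HepG2) carried transiently transfected GAL4-responsive reporter units. Following a 24 h chemical incubation, reporter mRNA induction was read via RT-PCR fragment analysis; DMSO served as negative control and baseline.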

The target of experiment [18] is human Retinoid X Receptor beta (RXRb), RXRB (gene 6257) (UniProt P28702). Nature of the experiment: ATG_RXRb_TRANS: Attagene TRANS-FACTORIAL HepG2 Assay for human Retinoid X Receptor beta (RXRb) (AID 2283013; active = hit-call score of the fitted dose curve at least 0.9, where 1 is the maximum). In short, it runs like this:
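Multiplexed TRANS reporter assay in HepG2; 24 h dosing; reporter mRNA by RT-PCR/CE fluorescence; gain-of-signal relative to DMSO.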

The target in experiment [19] is human Thyroid Receptor alpha (THRa1), THRA (gene 7067) (UniProt P10827). The experiment can be described thus: ATG_THRa1_TRANS: Attagene TRANS-FACTORIAL HepG2 Assay for human Thyroid Receptor alpha (THRa1) (AID 2283014; active = hit-call score of the fitted dose curve at least 0.9, where 1 is the maximum). In short, it runs like this: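 HepG2 cells transiently transfected with multiplexed GAL4-UAS reporter units for exogenous chimeric THRa1-Gal4; reporter mRNA measured 24 h after dosing by RT-PCR, 6-FAM labelling, HpaI digestion and capillary electrophoresis. Gain-of-signal fitted versus DMSO baseline.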
Chain of human Thyroid Receptor alpha (THRa1), THRA (gene 7067) (P10827 whole entry, looked up, the tested form may be a part): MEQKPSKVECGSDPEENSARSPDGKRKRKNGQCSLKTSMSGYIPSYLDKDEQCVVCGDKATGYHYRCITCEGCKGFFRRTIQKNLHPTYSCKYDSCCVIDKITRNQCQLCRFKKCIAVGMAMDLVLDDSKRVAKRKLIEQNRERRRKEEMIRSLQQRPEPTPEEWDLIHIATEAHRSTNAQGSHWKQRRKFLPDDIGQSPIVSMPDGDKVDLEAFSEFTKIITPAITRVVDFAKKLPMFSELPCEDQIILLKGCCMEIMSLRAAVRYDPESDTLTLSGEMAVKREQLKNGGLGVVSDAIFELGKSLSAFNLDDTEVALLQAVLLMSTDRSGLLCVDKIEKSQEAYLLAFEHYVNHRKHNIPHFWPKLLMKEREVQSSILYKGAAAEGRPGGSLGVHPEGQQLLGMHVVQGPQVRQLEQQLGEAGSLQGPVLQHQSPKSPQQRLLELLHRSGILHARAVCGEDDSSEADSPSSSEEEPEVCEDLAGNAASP

For experiment [20], the target named is human Peroxisome Proliferator-activated Receptor delta (PPARd), PPARD (gene 5467) (UniProt Q03181). The experiment can be described thus: ATG_PPARd_TRANS: Attagene TRANS-FACTORIAL HepG2 Assay for human Peroxisome Proliferator-activated Receptor delta (PPARd) (AID 2283002; active = hit-call score of the fitted dose curve at least 0.9, where 1 is the maximum). Summed up: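 Transient HepG2 transfection (multiple GAL4-UAS RTUs, chimeric receptor-Gal4); 24 h dosing; total RNA → oligo(dT) RT → PCR → 6-FAM primer extension → HpaI cut → CE. Positive direction vs DMSO.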

Results filed as inconclusive are left out. Activity calls are given as the source filed them. The calls were made as follows, unless noted: active = hit-call score of the fitted dose curve at least 0.9, where 1 is the maximum; inactive = score below 0.9.

For orientation: AC50 means the concentration at which the activity in the assay is half-maximal.

Chain of Peroxisome proliferator-activated receptor gamma (Homo sapiens) (P37231 whole entry, looked up): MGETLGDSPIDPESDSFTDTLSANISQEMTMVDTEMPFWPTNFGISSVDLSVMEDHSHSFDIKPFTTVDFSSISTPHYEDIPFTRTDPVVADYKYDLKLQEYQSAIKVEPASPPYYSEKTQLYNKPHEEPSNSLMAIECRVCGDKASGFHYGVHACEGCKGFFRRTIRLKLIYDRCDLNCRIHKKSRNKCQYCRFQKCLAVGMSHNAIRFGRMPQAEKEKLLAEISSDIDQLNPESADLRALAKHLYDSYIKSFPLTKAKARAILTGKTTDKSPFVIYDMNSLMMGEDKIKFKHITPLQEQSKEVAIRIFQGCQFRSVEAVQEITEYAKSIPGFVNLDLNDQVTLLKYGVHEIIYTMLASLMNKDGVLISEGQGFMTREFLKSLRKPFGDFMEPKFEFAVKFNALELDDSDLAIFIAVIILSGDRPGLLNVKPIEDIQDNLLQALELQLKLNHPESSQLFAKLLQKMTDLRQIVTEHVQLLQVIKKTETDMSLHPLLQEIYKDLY
Chain of human RAR-related Orphan Receptor gamma (RORg), RORC (gene 6097) (P51449 whole entry, looked up, the tested form may be a part): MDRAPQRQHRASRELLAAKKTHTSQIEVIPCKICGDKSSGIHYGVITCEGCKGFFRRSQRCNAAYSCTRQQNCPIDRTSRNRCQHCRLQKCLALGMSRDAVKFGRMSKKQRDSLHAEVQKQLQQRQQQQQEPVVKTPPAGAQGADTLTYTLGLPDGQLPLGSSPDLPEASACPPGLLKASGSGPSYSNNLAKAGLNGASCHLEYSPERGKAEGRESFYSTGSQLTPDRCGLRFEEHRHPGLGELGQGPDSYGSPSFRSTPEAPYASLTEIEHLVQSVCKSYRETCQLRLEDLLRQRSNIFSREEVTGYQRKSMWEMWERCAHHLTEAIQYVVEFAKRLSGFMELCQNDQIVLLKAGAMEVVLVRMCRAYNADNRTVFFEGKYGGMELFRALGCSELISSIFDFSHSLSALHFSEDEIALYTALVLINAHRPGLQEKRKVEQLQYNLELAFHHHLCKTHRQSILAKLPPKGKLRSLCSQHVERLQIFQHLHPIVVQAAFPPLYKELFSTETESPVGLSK
Chain of human Retinoid X Receptor beta (RXRb), RXRB (gene 6257) (P28702 whole entry, looked up): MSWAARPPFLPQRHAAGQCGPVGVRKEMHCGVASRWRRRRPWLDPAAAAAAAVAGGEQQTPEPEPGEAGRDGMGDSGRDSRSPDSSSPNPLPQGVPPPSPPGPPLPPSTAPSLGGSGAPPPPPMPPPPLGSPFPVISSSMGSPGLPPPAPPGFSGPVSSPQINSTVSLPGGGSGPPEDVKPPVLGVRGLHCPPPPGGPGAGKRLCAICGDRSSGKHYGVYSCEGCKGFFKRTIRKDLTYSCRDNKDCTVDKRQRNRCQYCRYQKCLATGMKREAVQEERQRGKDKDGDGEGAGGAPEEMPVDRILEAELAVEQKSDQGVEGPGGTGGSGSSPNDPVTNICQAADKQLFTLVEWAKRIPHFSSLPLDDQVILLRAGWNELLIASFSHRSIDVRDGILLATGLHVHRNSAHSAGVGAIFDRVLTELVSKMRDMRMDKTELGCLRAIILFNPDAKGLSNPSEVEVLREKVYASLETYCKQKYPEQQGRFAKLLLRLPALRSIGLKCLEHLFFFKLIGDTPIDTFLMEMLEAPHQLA
Chain of human RAR-related Orphan Receptor beta (RORb), RORB (gene 6096) (Q92753 whole entry, looked up, the tested form may be a part): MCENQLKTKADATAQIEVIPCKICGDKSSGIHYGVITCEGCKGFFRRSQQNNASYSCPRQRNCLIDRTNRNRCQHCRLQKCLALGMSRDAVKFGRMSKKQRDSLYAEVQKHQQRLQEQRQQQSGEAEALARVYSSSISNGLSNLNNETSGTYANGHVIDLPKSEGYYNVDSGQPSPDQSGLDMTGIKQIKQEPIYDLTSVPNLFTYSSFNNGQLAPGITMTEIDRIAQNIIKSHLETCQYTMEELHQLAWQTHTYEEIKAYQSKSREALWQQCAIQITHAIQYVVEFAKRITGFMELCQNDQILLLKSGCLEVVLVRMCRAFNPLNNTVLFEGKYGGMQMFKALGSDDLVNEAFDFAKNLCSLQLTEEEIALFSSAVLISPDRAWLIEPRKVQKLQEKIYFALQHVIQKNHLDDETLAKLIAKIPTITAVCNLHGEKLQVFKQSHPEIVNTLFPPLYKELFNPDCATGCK
Chain of human Peroxisome Proliferator-activated Receptor alpha (PPARa), PPARA (gene 5465) (Q07869 whole entry, looked up, the tested form may be a part): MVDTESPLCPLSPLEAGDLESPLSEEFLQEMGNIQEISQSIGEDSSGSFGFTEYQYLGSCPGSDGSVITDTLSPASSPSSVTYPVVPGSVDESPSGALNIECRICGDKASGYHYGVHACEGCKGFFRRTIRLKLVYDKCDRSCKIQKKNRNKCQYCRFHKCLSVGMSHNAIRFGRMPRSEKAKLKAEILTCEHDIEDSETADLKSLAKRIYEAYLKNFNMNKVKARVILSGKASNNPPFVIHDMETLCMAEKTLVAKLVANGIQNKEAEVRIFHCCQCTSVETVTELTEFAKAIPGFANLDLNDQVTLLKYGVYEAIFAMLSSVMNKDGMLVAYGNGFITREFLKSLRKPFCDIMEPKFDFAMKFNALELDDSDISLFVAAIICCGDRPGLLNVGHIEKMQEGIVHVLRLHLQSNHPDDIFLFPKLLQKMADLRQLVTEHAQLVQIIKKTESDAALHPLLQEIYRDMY
Chain of Retinoic acid receptor RXR-alpha (Homo sapiens) (P19793 whole entry, looked up, the tested form may be a part): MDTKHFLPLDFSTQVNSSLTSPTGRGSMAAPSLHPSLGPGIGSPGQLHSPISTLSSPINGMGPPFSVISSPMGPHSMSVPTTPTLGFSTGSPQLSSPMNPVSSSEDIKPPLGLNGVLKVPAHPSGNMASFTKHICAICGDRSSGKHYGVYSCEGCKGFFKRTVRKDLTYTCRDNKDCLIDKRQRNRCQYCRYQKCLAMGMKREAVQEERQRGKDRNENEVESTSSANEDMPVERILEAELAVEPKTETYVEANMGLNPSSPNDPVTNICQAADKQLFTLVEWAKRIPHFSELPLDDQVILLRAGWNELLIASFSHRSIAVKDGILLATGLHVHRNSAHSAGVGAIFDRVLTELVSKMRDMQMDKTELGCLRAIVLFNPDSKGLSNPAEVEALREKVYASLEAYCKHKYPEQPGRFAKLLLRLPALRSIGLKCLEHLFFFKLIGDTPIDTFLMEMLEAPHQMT
Chain of Nuclear receptor subfamily 1 group I member 2 (Homo sapiens) (O75469 whole entry, looked up, the tested form may be a part): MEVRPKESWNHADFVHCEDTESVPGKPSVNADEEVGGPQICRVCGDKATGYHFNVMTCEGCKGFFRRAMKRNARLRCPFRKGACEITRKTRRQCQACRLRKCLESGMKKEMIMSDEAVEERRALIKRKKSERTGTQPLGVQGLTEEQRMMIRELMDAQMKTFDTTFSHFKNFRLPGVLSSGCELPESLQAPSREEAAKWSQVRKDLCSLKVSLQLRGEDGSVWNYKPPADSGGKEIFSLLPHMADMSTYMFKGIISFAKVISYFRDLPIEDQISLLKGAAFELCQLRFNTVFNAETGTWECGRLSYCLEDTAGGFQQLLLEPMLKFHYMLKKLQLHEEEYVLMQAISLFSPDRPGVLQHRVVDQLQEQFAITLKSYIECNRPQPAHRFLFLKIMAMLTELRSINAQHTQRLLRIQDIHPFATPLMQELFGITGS
Chain of E-selectin (Homo sapiens) (P16581 whole entry, looked up): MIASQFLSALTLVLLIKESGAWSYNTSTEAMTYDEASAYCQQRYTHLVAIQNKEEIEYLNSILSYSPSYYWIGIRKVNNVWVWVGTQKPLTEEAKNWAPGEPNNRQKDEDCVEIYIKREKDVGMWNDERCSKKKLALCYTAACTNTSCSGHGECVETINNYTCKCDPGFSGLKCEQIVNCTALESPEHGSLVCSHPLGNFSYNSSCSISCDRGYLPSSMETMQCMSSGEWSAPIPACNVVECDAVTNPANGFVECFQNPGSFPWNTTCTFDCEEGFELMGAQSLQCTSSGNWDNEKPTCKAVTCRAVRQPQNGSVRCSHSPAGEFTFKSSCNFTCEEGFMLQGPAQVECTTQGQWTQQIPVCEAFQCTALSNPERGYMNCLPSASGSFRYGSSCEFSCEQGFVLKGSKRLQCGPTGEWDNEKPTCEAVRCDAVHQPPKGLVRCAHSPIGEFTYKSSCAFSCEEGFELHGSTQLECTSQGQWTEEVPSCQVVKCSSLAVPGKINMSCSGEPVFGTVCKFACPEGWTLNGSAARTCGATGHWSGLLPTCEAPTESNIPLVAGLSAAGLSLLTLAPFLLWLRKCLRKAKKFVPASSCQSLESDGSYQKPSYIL
Chain of human Retinoic Acid Receptor gamma (RARg), RARG (gene 5916) (P13631 whole entry, looked up, the tested form may be a part): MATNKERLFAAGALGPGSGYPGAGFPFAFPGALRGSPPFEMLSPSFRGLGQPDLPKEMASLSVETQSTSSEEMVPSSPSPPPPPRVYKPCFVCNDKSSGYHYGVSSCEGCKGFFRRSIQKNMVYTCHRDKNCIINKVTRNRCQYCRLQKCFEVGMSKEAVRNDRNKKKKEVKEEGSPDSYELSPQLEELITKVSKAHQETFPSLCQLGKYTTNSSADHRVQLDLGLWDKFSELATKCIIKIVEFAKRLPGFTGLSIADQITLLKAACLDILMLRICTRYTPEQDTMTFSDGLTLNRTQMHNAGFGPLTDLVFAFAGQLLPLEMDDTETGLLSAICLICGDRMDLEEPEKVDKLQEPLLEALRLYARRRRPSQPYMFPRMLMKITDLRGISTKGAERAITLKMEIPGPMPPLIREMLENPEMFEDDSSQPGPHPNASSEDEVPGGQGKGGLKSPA

Turning to `COc1cccc(C(=O)NN(C(=O)c2cc(C)cc(C)c2)C(C)(C)C)c1C`, the result in experiment [1], in [2], in [3], in experiment [4], in experiment [5] and in experiment [6] was inactive. In addition, the outcome in experiment [7], in experiment [8], in experiment [9], in experiment [10], in experiment [11] and in [12] was inactive.

Take `CC(=NC#N)N(C)Cc1ccc(Cl)nc1`: the outcome in experiment [1], in experiment [13], in experiment [2], in [4], in experiment [5] and in [6] was inactive. Moreover, the outcome in experiment [14], in experiment [15], in experiment [16], in experiment [17], in [18] and in [7] was inactive. Besides, the outcome in experiment [8], in experiment [9], in experiment [10], in [11] and in experiment [12] was inactive.

Take `CCCOc1nn(C(=O)NS(=O)(=O)c2ccccc2C(=O)OC)c(=O)n1C`: the result in experiment [1], in experiment [2], in experiment [4], in experiment [5], in [6] and in experiment [14] was inactive. Also, the compound was classed as inactive in experiment [15], in experiment [17], in [19], in experiment [7], in experiment [8] and in [9]. Further, the outcome in experiment [10], in experiment [11] and in [12] was inactive.

As to `CC(C)=CC1C(C(=O)OCN2C(=O)C3=C(CCCC3)C2=O)C1(C)C` (configuration not stated), the outcome in [1], in [13], in [2], in [15], in experiment [16] and in experiment [17] was inactive. Also, the result in experiment [18], in experiment [19], in experiment [8], in experiment [10] and in [12] was inactive. Moreover, the AC50 was 15.6 µM (active) in [4]; 50 µM (active) in experiment [5]; 40.2 µM (active) in experiment [6]; 26.9 µM (active) in experiment [7]; 7.53 µM (active) in experiment [9]; 27.9 µM (active) in [11].

For the compound `CCC(=NOC/C=C/Cl)C1=C(O)CC(C2CCOCC2)CC1=O` (configuration not stated), the result in experiment [1], in [20], in experiment [2], in experiment [4], in [5] and in experiment [6] was inactive. Besides, the outcome in [15], in [16], in experiment [17], in [18], in experiment [19] and in [7] was inactive. For the same compound, the outcome in [8], in [9], in [10], in [11] and in experiment [12] was inactive.

As to `COP(=O)(NC(C)=O)SC` (configuration not stated), the outcome in experiment [1], in experiment [2], in experiment [4], in experiment [5], in experiment [15] and in experiment [16] was inactive. In addition, the compound was called inactive in experiment [17], in experiment [18], in experiment [19], in [7], in experiment [8] and in experiment [9]. Besides, the result in [10], in experiment [11] and in experiment [12] was inactive.

Turning to `COc1cc(OC)nc(Sc2cccc(Cl)c2C(=O)O)n1`, the outcome in experiment [1], in experiment [13], in experiment [2], in [4], in experiment [5] and in experiment [16] was inactive. Also, the call in experiment [18], in experiment [19], in experiment [7], in experiment [8], in experiment [9] and in experiment [10] was inactive. In addition, the outcome in experiment [11] and in [12] was inactive.

These data come from PubChem BioAssay (EPA / NIEHS).
